BCR signal inh = qHTS Assay to Find Inhibitors of Chronic Active B-Cell Receptor Signaling; Potency, µM (series often up to 46.1 µM), inactives show top-dose activity change, negative = inhibition, hits mostly inhibitors; hit rate 0.05% among 340,000; ABC-DLBCL IkBa-CBG/CBR reporter, luminescence ratio, 4 h; AID 493014, 2011; active = well fitted inhibition curve with a large enough effect in the signal ratio, with a control signal flat, not every such curve was filed as active; inconclusive = small, poorly fitted or top-dose-only effect, or effect the other way, or a change in a side signal; the % refers to the signal ratio;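 note: potency is the fitted concentration of half-maximal effect; plate controls were basal doxycycline-induced cells for no effect and cells given 10 µM MG132 for full effect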
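TMD8 human ABC-DLBCL cells with doxycycline-inducible IκBα–green luciferase fusion and unfused red luciferase, in 0.5% FBS medium; compounds up to 46 uM, 4 h at 37C. Green/red luminescence ratio, filter-overlap corrected, fitted to concentration-response curves.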
B2AR arrestin = qHTS assay of beta-arrestin-biased ligands of beta2-adrenergic receptor; Beta-2 adrenergic receptor (Homo sapiens), P07550; beta-arrestin recruitment to beta2AR, cell-based reporter; Potency, µM (doses to about 46.1 µM), inactives show top-dose activation, most hits filed as activators; hit rate 0.02% among 330,000;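 note: potency is the fitted concentration of half-maximal effect; 0% = DMSO controls and full agonism = EC100 isoproterenol or metaproterenol; nearly all actives have a fitted effect of over 65% in size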
Target sequence (P07550 whole entry, looked up): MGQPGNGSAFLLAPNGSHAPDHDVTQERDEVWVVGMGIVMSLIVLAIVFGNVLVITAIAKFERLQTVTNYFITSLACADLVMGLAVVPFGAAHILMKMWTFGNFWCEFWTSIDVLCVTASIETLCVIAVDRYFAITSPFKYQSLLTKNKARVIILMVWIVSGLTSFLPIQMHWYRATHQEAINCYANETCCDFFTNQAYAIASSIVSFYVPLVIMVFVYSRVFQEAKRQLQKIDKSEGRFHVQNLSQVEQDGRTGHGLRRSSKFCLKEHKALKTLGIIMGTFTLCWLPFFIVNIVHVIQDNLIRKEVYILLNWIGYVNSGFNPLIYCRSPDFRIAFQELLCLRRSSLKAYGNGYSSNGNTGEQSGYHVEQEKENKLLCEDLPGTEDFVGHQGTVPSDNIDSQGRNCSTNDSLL
RXFP1 antag = qHTS Assay for Antagonists of the Relaxin Receptor RXFP1; Relaxin receptor 1 (Homo sapiens), Q9HBX9; HEK293-RXFP1, relaxin-stimulated cAMP HTRF, 30 min; stronger effect = lower value; activity change, negative = inhibition, % at 57.5 µM; hit rate 0.59% among 350,000;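 active = activity change of -60% or lower, but not beyond a set lower limit; inconclusive = change between -60% and -40%, or beyond the set limit; inactive = change above -40%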
RXFP1 ag = qHTS Assay for Agonists of the Relaxin Receptor RXFP1; Relaxin receptor 1 (Homo sapiens), Q9HBX9; HEK293T-RXFP1 cAMP TR-FRET, 30 min; response scale: percent of porcine relaxin response, buffer zero; Potency, µM (doses to about 57.5 µM), without a hit: at the highest dose activation, most hits filed as activators; hit rate 0.3% among 370,000; note: potency is the fitted concentration of half-maximal effect; nearly all actives have a fitted effect of over 60% in size
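HEK293 cells stably expressing RXFP1, treated 30 min at 37C with compounds plus PDE4 inhibitor Ro 20174; cAMP measured by HTRF TR-FRET. Normalized to buffer and 29 nM porcine relaxin; EC50 by Hill fit.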
Numbers without * were called inactive; ? = inconclusive; / = not tested or not shown. Shown are actives, neighbours in structure and some others; about 0.59% of the full set was active somewhere. Unless noted, calls come from the whole dose curve; as a rule, active = well fitted activation curve with a large enough effect; inconclusive = small, poorly fitted or top-dose-only effect; inactive = flat fitted curve, though single readings scatter. Unless noted, % is set by controls: 0 for no effect and ±100 for the full control effect.

SMILES	BCR signal inh	B2AR arrestin	RXFP1 antag	RXFP1 ag
C=Cc1ccc(Cn2ccn(-c3ccc(F)c(F)c3)c(=O)c2=O)cc1	/	/	10	1%
CN(C)CCCNc1cc(C(C)(C)C)nc2c(-c3ccccc3)cnn12	?	-1%	-61*	0%
COc1ccc(OC)c(CNC(=O)C2CCN(S(=O)(=O)c3cn(C)cn3)CC2)c1	/	/	2	3%
COc1ccccc1C(=O)NCCC(=O)Nc1nc2ccccc2[nH]1	?	0%	-86*	1%
OC1(c2ccc(Cl)c(Cl)c2)C[n+]2ccccc2N1Cc1ccccc1 (stereo not given)	?	0%	-69*	0%
Cc1cc2c(cc3c(SCc4ccc(Cl)cc4)nnc(C)n32)o1	/	/	-1	14µM*
CCC(NC(=O)Nc1cc(OC)ccc1OC)c1c(-n2cccc2)sc2c1CCN(CC)C2 (stereo not given)	/	/	1	1%
CN(C)c1ccc(C(=O)NCc2ccc3c(c2)CCN3C(=O)c2ccccc2)cc1	4%	/	-18	1%
COc1ccc(NC(=O)CN(C)CC(=O)Nc2ccc3c(c2)CCC3)cc1	-5%	0%	-13	1%
COCCn1c(CNC(=O)c2ccccc2C)nc2cccnc21	/	/	-2	8%
CCC1Sc2ccc(S(=O)(=O)N3CCN(c4ccccc4)CC3)cc2NC1=O (stereo not given)	-2%	0%	-67*	0%
CCC1=Nc2cc(C(=O)NCCCN3CCN(C)CC3)ccc2Sc2ccccc21	0%	0%	8	-1%
CCCN1CCN(C(=O)c2cc3c(s2)-c2ccccc2OC3)CC1	5%	0%	/	18µM*
COc1cccc(NC(=O)C2CCCN(S(=O)(=O)c3ccc4[nH]c(=O)ccc4c3)C2)c1 (stereo not given)	-1%	/	-6	2%
NS(=O)(=O)c1ccc(NC(=O)CSc2ncnc3ccccc23)cc1	?	-1%	-6	?
CCOc1cccc(-c2c(C(=O)N/N=C/c3sccc3C)nnn2-c2nonc2N)c1	?	0%	-2	1%
Cc1cc(C(=O)COC(=O)c2ccc(NC(=O)CC#N)cc2)c(C)n1-c1ccc(OC(F)F)cc1	-14%	0%	-62*	/
Cc1nn(-c2ccccc2)c(C)c1/C=N/NC(=O)c1cc(-c2ccc(Br)s2)[nH]n1	7%	0%	-5	2%
COc1cc2c(cc1OC)-c1cc(Nc3ccc(N(C)C)cc3)nc(=O)n1CC2	?	0%	2	4%
COc1ccc(-c2cc(OC(=O)c3cccc(Cl)c3)c3c(C)oc(C)c3c(=O)c2)cc1OC	/	/	-25	-1%
O=C(CCn1c(=O)c2cccn2c2ccc(F)cc21)NCCc1ccc(Cl)cc1	/	/	-27	-2%
O=C(NC(NC(=S)Nc1ccccc1Cl)C(Cl)(Cl)Cl)c1cccc(Cl)c1 (stereo not given)	?	0%	-21	-3%
S=c1nc(SCc2ccccc2)[nH]c2ccccc12	11%	-1%	16	28µM*
CC(C)(C)OC(=O)N1CCC(c2c(C(=O)Nc3ccc4c(c3)OCCO4)cnn2-c2ccccc2)CC1	/	/	-22	-6%
Cc1ccc(C2=NOC(=O)/C2=C\C=C\c2ccccc2)cc1	?	0%	-108*	-2%
SMILES	BCR signal inh	B2AR arrestin	RXFP1 antag	RXFP1 ag
Cc1cccc(CN2CCC(C(=O)Nc3cccc(-c4cccc(F)c4)c3)CC2)n1	-5%	0%	?	1%
Cc1[nH]c(=S)c(C#N)c(C)c1Cc1ccc(Cl)cc1Cl	11%	0%	?	10%
CCCN(CCC)C(=O)Cn1c(=O)n(-c2ccc(CC)cc2)c(=O)c2ccc(C(=O)NCCc3ccccc3)cc21	/	/	/	25µM*
N#CC(C#N)=C1C=CC=CN1/C(=C\c1ccccc1Cl)C(=O)c1ccccc1	?	-1%	-82*	-1%
Fc1ccccc1-c1ccc(/C=N/Nc2nc3ccccc3[nH]2)o1	23µM*	0%	?	0%
Cn1ncc(C(=O)N2CCN(c3ccc(F)cc3)CC2)c1C1CCN(C(=O)OC(C)(C)C)CC1	/	/	-6	-2%
CCCCCCCCn1c2c(c(=N)c3ccccc31)CCC2	12%	0%	-18	-1%
O=C(O)[C@H](O)[C@@H](O)[C@H](O[C@@H]1O[C@H](CO)[C@H](O)[C@H](O)[C@H]1O)[C@H](O)CO	/	/	-6	/
CN(C)S(=O)(=O)c1ccc(N2CCCC2)c(C(=O)NNC(=O)COc2ccc(Cl)cc2)c1	2%	0%	-17	4%
CCCCC(O)(c1ccc(F)cc1)C(CN1CCOCC1)c1ccc(Cl)cc1 (stereo not given)	?	0%	-77*	1%
Cc1ccc(NC(=O)/C(=C\c2ccc([N+](=O)[O-])cc2)NC(=O)c2ccccc2)cc1	-2%	0%	-8	-1%
CN(C)CCN(C(=O)c1ccc2c(c1)CCCC2)c1nc2c(F)cccc2s1	-1%	-1%	-26	1%
Cc1ccccc1C(=O)Nc1ccc(C(=O)N2CCCC(O)c3cc(Cl)ccc32)c(C)c1 (stereo not given)	/	/	-19	/
O=C(O)c1cc(-c2ccco2)nc2ccc(Br)cc12	?	4%	2	13µM*
Cc1ccccc1C(=O)N1CC/C(=N/OS(=O)(=O)O)c2ccc(Cl)cc21	/	/	-15	/
CCc1ccc(NC(=O)CN(c2ccc(OC)cc2)S(=O)(=O)c2c(C)nn(C)c2C)cc1	2%	0%	-113*	-1%
O=C(CCCn1c(=S)[nH]c2ccsc2c1=O)NCCc1ccccc1	-11%	0%	-94*	7%
C/C(CCc1ccc2c(c1)OCO2)=N\NC(=S)NC(C)C	?	11%	/	-1%
O=C(N/N=C/c1cn(-c2cccs2)nc1-c1ccccc1)c1ccccc1O	?	-1%	-88*	2%
COc1cc(C2c3c(-c4ccccc4O)n[nH]c3C(=O)N2Cc2ccco2)ccc1OCC(C)C (stereo not given)	/	/	-68*	2%
Cc1cc(-c2ccccc2)n(-c2cc(N/N=C/c3ccccc3O)ncn2)n1	15µM*	-1%	/	2%
CCOC(=O)C1(Cc2cccc(OC)c2)CCN(Cc2cccc(OC)c2OC)CC1	?	0%	-12	4%
CCOC(=O)CNC(=O)CSc1nc2c(C)cccc2cc1CC	0%	0%	15	14µM*
OC1(c2ccc(F)cc2)CSC(=Nc2cccnc2)N1Cc1ccco1 (stereo not given)	-1%	0%	-62*	0%
Cc1cc(-c2ccc(C)c(S(=O)(=O)N(C)c3ccc(C)c(C)c3)c2)on1	/	/	-40	-1%
SMILES	BCR signal inh	B2AR arrestin	RXFP1 antag	RXFP1 ag
Oc1cccc(Nc2nc(O)c(/C=C3\C=Nc4ccccc43)s2)c1	?	-1%	-1	1%
CN(C)CCOC1=Cc2ccccc2Sc2ccc(Cl)cc21	/	/	-32	/
Cc1ccc(CNC(=O)c2ccc(Cn3nc(C)cc3C)o2)cc1	4%	0%	-117*	5%
CC(C)(C)C1CCC(CC2=C(O)c3ccccc3C(=O)C2=O)CC1 (stereo not given)	/	/	-13	/
O=C(/C=C/c1ccccc1Cl)Nc1nc(-c2cccs2)ns1	/	/	-16	5%
CC(=O)SC[C@@H](C)C(=O)N1CCC[C@H]1C(=O)N[C@@H](Cc1ccccc1)C(=O)O	/	/	14	/
O=C(O)c1ccccc1C(=O)c1ccc(N2CCCC2)c([N+](=O)[O-])c1	6%	0%	-5	-3%
COc1ccccc1C(=O)COC(=O)Cn1[nH]c(=O)c2ccccc2c1=O	5%	0%	-11	13%

Screening results (PubChem BioAssay)
